# ChEMBL document CHEMBL2218924, “A broad activity screen in support of a chemogenomic map for kinase signalling research and drug discovery” (Biochem J, 2013)
# Key:
# [1] = biological target: T1, Ephrin type-B receptor 1 (Homo sapiens) (UniProt P54762); conditions: at 10 µM
# T1 sequence (whole entry): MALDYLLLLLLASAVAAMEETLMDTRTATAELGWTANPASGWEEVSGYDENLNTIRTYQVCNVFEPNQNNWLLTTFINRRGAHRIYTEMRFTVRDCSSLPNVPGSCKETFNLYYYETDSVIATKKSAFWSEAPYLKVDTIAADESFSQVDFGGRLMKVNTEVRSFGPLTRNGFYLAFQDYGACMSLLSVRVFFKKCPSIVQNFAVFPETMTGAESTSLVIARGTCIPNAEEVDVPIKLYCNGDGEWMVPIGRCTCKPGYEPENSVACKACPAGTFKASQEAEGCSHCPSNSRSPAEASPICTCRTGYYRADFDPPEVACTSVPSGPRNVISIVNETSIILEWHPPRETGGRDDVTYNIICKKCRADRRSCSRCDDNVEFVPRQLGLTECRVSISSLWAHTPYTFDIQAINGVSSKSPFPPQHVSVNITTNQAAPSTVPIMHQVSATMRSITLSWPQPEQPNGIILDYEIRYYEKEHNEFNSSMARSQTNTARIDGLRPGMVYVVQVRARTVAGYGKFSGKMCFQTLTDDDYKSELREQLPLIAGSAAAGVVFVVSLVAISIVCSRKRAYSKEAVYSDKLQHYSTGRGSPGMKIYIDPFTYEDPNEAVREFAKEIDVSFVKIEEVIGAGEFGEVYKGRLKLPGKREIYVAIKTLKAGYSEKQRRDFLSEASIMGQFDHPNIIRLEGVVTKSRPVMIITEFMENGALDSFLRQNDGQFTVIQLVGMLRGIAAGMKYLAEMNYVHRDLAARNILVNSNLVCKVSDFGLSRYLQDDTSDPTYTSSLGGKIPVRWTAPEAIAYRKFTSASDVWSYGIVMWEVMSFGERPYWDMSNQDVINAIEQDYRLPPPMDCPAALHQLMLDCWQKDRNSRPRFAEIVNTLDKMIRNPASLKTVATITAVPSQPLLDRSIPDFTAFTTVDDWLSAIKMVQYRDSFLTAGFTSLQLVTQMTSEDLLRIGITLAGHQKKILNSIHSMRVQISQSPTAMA
# [2] = biological target: T2, Ephrin type-B receptor 2 (Homo sapiens) (UniProt P29323); conditions: at 1 µM
# T2 sequence (whole entry): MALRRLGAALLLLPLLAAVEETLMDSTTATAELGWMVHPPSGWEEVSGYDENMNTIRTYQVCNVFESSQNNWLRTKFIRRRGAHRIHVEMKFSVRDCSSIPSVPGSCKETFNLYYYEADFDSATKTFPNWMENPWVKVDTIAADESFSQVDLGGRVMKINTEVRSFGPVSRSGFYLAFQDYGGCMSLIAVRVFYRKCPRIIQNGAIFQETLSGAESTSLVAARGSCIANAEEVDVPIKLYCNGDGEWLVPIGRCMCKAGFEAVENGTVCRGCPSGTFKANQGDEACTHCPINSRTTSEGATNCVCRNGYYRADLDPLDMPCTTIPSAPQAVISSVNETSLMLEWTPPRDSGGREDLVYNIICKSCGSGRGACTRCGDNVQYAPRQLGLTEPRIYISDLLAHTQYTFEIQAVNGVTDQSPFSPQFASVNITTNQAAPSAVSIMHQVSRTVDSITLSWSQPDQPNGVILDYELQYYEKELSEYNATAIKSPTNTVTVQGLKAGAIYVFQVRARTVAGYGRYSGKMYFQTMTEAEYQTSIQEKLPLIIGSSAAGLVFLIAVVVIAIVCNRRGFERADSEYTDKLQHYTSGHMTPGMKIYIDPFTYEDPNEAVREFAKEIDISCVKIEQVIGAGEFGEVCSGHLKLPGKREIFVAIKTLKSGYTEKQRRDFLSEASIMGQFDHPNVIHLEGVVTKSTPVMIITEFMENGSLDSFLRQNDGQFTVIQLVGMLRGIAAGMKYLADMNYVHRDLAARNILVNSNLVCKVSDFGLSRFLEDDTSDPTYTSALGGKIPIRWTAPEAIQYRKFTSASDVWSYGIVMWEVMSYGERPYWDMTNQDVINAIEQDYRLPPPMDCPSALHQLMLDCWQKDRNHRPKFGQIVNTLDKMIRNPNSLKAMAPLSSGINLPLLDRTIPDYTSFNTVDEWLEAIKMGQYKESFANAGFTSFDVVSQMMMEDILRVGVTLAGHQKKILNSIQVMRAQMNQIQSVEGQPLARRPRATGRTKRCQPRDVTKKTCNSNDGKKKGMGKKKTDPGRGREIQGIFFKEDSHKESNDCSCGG
# [3] = biological target: T2, Ephrin type-B receptor 2 (Homo sapiens); conditions: at 10 µM
# [4] = biological target: T3, Ephrin type-B receptor 3 (Homo sapiens) (UniProt P54753); conditions: at 1 µM
# T3 sequence (whole entry): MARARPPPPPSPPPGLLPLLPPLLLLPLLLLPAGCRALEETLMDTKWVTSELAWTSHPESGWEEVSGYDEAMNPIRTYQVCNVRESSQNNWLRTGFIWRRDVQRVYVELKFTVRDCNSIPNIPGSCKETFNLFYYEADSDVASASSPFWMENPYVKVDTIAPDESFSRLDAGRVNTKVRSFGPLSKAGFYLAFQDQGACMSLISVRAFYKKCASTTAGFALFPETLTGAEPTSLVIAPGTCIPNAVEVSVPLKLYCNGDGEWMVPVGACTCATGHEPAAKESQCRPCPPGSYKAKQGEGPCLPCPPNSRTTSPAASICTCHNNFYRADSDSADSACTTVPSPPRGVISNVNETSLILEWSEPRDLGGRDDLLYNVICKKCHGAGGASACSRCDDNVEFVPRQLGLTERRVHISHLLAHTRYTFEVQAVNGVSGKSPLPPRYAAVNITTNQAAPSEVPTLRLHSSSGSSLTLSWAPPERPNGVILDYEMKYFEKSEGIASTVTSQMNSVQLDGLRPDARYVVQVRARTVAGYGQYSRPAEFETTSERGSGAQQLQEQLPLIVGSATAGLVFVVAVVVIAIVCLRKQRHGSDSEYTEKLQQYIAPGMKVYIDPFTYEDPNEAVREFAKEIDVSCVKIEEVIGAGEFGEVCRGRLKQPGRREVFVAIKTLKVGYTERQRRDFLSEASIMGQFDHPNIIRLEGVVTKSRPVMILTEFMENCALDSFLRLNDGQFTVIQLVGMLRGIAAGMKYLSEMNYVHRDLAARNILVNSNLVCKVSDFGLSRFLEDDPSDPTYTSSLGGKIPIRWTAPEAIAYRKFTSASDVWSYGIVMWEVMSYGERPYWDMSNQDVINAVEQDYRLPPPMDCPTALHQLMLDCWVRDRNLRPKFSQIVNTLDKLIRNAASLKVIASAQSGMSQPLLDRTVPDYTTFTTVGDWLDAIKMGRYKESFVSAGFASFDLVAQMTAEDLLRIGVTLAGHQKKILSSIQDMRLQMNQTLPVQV
# [5] = biological target: T3, Ephrin type-B receptor 3 (Homo sapiens); conditions: at 10 µM
# [6] = biological target: T4, Ephrin type-B receptor 4 (Homo sapiens) (UniProt P54760); conditions: at 1 µM
# T4 sequence (whole entry): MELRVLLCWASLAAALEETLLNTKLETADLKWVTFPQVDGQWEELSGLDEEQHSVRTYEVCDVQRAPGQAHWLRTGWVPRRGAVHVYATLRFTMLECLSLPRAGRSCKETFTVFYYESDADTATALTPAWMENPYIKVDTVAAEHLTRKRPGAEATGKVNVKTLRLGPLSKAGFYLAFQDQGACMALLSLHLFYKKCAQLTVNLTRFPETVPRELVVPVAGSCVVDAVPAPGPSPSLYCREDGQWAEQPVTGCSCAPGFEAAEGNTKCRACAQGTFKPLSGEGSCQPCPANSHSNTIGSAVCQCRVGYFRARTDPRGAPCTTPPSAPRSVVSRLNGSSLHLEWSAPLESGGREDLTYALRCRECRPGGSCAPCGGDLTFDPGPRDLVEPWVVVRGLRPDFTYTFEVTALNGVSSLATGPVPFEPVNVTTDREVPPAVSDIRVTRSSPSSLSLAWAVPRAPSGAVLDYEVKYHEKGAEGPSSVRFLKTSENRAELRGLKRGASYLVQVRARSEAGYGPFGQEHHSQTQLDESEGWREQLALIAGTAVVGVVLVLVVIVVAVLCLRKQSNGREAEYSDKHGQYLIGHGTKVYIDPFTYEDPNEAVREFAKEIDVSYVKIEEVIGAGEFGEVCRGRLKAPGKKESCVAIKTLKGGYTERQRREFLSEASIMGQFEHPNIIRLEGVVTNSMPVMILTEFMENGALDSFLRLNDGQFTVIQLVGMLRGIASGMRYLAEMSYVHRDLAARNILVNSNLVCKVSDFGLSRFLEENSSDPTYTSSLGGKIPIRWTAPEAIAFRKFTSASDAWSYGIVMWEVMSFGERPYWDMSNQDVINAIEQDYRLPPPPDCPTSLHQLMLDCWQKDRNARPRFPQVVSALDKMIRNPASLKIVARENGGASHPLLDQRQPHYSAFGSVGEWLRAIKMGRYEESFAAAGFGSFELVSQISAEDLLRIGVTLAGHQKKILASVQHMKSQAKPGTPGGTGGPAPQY
# [7] = biological target: T4, Ephrin type-B receptor 4 (Homo sapiens); conditions: at 10 µM
# [8] = biological target: Receptor tyrosine-protein kinase erbB-4 (Homo sapiens) (UniProt Q15303); conditions: at 1 µM
# [9] = biological target: Receptor tyrosine-protein kinase erbB-4 (Homo sapiens) (UniProt Q15303); conditions: at 10 µM
# [10] = biological target: Focal adhesion kinase 1 (Homo sapiens) (UniProt Q05397); conditions: at 1 µM
# Chain of Focal adhesion kinase 1 (Homo sapiens) (Q05397 2-1052 limits assumed): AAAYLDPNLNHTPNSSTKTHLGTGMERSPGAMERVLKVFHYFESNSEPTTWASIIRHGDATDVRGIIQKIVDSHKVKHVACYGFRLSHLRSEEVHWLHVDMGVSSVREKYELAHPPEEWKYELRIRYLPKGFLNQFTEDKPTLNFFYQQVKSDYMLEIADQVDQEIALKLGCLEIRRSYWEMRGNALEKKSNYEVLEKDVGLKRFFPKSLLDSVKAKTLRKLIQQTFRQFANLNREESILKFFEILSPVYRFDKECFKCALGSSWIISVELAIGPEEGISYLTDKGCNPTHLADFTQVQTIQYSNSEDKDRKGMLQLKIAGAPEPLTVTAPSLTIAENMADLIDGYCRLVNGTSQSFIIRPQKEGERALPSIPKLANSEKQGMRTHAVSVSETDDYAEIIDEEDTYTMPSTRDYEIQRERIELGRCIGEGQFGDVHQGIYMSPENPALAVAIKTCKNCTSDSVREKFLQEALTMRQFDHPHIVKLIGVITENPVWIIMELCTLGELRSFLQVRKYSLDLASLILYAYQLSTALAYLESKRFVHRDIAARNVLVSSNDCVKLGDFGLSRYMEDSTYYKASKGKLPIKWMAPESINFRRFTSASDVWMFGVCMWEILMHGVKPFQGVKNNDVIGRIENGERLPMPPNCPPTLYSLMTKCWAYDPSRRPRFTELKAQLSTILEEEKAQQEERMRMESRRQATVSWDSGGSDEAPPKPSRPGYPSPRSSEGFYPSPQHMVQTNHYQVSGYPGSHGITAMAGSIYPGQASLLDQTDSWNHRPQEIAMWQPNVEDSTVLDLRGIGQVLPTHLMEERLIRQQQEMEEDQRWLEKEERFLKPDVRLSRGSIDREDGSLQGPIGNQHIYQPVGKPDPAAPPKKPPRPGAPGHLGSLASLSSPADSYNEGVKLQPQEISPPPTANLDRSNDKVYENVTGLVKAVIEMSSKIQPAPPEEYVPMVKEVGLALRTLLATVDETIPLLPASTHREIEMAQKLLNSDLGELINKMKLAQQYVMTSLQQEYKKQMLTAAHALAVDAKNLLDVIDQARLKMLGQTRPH
# Chain of Receptor tyrosine-protein kinase erbB-4 (Homo sapiens) (Q15303 whole entry): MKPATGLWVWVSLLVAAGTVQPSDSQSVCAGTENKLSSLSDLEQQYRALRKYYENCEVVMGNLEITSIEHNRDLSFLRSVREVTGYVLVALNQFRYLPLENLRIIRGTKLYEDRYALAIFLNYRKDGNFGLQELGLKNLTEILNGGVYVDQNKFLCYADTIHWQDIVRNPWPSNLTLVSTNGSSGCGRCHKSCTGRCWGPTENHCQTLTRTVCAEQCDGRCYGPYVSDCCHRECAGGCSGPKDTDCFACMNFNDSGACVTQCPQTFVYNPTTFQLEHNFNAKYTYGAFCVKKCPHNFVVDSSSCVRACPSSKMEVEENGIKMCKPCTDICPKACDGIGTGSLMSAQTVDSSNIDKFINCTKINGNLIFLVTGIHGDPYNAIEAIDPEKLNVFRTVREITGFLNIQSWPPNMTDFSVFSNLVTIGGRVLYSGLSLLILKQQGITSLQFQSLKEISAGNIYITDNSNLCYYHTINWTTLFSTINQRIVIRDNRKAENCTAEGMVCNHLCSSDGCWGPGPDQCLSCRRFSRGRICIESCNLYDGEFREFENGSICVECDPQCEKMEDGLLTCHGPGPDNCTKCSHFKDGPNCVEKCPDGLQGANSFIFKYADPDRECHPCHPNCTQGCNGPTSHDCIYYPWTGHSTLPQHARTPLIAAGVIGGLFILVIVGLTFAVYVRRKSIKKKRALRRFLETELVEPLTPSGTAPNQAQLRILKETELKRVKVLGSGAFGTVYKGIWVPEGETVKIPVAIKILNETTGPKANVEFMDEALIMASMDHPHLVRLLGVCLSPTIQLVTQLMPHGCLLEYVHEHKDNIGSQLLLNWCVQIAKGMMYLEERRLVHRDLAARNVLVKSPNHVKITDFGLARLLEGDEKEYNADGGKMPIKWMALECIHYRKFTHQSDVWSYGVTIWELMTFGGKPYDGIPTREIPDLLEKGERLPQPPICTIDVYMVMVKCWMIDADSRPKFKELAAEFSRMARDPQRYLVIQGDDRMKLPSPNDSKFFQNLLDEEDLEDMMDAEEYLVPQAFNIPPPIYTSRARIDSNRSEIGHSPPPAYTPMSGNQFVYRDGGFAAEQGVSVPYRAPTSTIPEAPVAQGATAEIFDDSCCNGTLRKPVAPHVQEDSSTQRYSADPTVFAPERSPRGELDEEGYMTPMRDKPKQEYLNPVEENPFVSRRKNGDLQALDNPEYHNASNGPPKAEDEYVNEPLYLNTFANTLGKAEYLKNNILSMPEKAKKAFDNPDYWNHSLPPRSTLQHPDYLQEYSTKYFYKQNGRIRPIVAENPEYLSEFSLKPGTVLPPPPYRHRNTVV
smiles,measurement,setting,value
CC(C)n1cnc2c(NCc3ccccc3)nc(NCCCO)nc21,residual activity,[1],79%
same,residual activity,[2],111%
same,residual activity,[3],115%
same,residual activity,[4],121% (inactive)
same,residual activity,[5],104%
same,residual activity,[6],100%
same,residual activity,[7],88%
same,residual activity,[8],52%
same,residual activity,[9],45%
same,residual activity,[10],97%
